In PubChem BioAssay AID1159580 (chemical genetic matrix, 2015):
Among all 5,500 compounds or so, about 2,000 (36%) were called active. About 18% were inconclusive and are not listed. Cut-off read from the data, not from the text of the source: active = normalized growth mostly below about 0.91 (no sharp cut-off); inconclusive = no clear call, values can overlap the other calls; inactive = mostly above about 0.92. Some of the results follow.

Assay: chemical genetic growth profiling, strain panel (AID 1159580);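 note: tested at 20 µM; growth read once vehicle control cultures reached saturation at 30 °C; 1 = growth at the plate median or of vehicle wells; lower values mean less growth of the strain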
Details: S. cerevisiae deletion strains, growth OD

Measured: normalized growth

O=c1cc(-c2ccc(O)c(O)c2)oc2cc(O)cc(O)c12
inactive: locus YAL040C, strain CLN3, active compounds read low 1.02 | locus YCL061C, strain MRC1 (second series), active compounds read low 0.989 | locus YDR150W, strain NUM1, active compounds read low 0.964 | locus YDR363W, strain ESC2, active compounds read low 1.02 | locus YER002W, strain NOP16, active compounds read low 1.01 | locus YGR078C, strain PAC10, active compounds read low 0.989 | locus YJR075W, strain HOC1, active compounds read low 0.984 | locus YMR263W, strain SAP30, active compounds read low 1 | locus YNL175C, strain NOP13, active compounds read low 1.01 | locus YNL197C, strain WHI3, active compounds read low 1.02 | locus YNL224C, strain SQS1, active compounds read low 1.03 | locus YOR083W, strain WHI5 (second series), active compounds read low 0.966 | locus YPL241C, strain CIN2, active compounds read low 0.997
